# Compound activity deposited in PubChem by Broad Institute.
# Most compounds without a hit are left out; they make up all but 6.7% or so of the library.
# T cruzi growth-1: T. cruzi proliferation inhibition | 77,000 tested, 5.9% active | inhibition, % at 8.34 µM | T. cruzi beta-gal in NIH3T3, GalScreen luminescence, 90 h;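 active = mean inhibition above about 93%, with at least 55% of replicates each passing it, limit read from the data, passing the limit was not always enough; inconclusive = only one of those two conditions holds; inactive = neither condition holds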
# C diff growth: C. difficile growth inhibition. Clostridium difficile clinical isolate growth, OD600, 24 h; active compounds read low. growth activity, negative = inhibition, % at 16 µg/mL (by protocol). 86,000 tested, 0.25% active;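 active = mean growth activity at or below -80% and every replicate also at or below -80%; inconclusive = mean at or below -80% but some replicate above -80%; inactive = mean growth activity above -80%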;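 also: 0% = DMSO wells and -100% = levofloxacin 16 µg/mL wells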
# Pf Dd2 inh: inhibitors of Plasmodium falciparum Dd2 growth; 94,000 tested, 2.3% active; activity change, % at 10 µM; AID 1159554; P. falciparum Dd2 growth, SYBR Green, 72 h; active compounds read low; in the data active = activity change below about -80%; inconclusive = no clear call, values can overlap the other calls
# T cruzi growth-2: blocks T. cruzi growth in NIH3T3 host cells; inhibition, % at 8.35 µM; 5,600 tested, 72% active; T. cruzi beta-gal in NIH3T3, GalScreen luminescence, 90 h; shares compounds with T cruzi growth-1; AID 651739;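 active = mean replicate inhibition above about 95% and at least 55% of replicates individually reaching it, limit read from the data; inconclusive = only one of the two criteria is met; inactive = neither criterion is met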
# T cruzi growth-3: blocks T. cruzi growth in NIH3T3 host cells; inhibition, % at 2.09 µM; AID 651740; 5,600 tested, 21% active; shares compounds with T cruzi growth-1; T. cruzi beta-gal in NIH3T3, GalScreen luminescence, 90 h;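 active = mean inhibition above about 95%, with at least 55% of replicates also reaching it, limit read from the data; inconclusive = meets just one of the two conditions; inactive = meets neither condition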;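 also: plate controls were neutral control median for no effect and positive control median for full effect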
# 3T3 cytotox: kills mouse NIH/3T3 fibroblasts; shares compounds with T cruzi growth-1; NIH/3T3 viability, CellTiter-Glo ATP luminescence, 90 h; cytotoxicity (signal decrease), % at 8.35 µM; 5,600 tested, 14% active;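 active = mean signal decrease across replicates above about 35% based on untreated-well scatter, with enough replicates individually passing, limit read from the data; inconclusive = no rule stated though some were filed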;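 also: 0% = median of neutral control wells and 100% = median of positive control wells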
# NIH3T3 tox 2: NIH/3T3 (mouse) viability loss; shares compounds with T cruzi growth-1; NIH/3T3 viability, CellTiter-Glo ATP luminescence, 90 h; inhibition, % at 24.9 µM; 5,600 tested, 56% active;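 active = mean loss of cell viability signal at or above a set limit, and enough replicates individually reaching it; inconclusive = meets only the mean limit or only the replicate share; inactive = meets neither condition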;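 also: 0% = median of neutral control wells and 100% = median of positive control wells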
# * hit, by the source's call; ? = inconclusive; nt = no result shown.
SMILES,T cruzi growth-1,C diff growth,Pf Dd2 inh,T cruzi growth-2,T cruzi growth-3,3T3 cytotox,NIH3T3 tox 2
C[C@@H]1CCCCO[C@H](CN(C)C(=O)Nc2ccc3c(c2)OCO3)[C@H](C)CN([C@@H](C)CO)C(=O)c2cc(NS(=O)(=O)c3ccc(Cl)cc3)ccc2O1,?,2,-58,102*,36,-7,-16
C[C@@H]1CN([C@@H](C)CO)C(=O)c2c(c3ccccc3n2C)-c2ccccc2CO[C@@H]1CN(C)Cc1ccncc1,-10,nt,-56,nt,nt,nt,nt
COc1ccc2c3c([nH]c2c1)[C@H](CO)N(C(=O)CN(C)C)CC31CCN(CC2CC2)CC1,nt,10,3,nt,nt,nt,nt
COCC(=O)Nc1ccc2c(c1)OC[C@@H](C)N(Cc1ccccn1)C[C@H](C)[C@H](OC)CN(C)C2=O,26,nt,12,nt,nt,nt,nt
N#Cc1ccc(-c2ccc3c(c2)[C@@H]2[C@@H](CCN2C(=O)C2CC2)[C@@H](CO)N3)cc1,104*,2,6,107*,85,-3,35*
COc1cccc(NC(=O)N2[C@H](CO)[C@@H](c3ccccc3)[C@H]2CNC(C)C)c1,104*,-5,-74,73,45,-2,-3
Cc1cccc(S(=O)(=O)N2C[C@@H]3[C@H](c4ccccc42)[C@@H](CO)N3CC2CCOCC2)c1,24,2,-7,nt,nt,nt,nt
C[C@H]1CN([C@@H](C)CO)C(=O)c2cc(/C=C/c3ccccc3)cnc2O[C@H]1CN(C)S(=O)(=O)c1ccccc1F,41,-4,-41,nt,nt,nt,nt
C[C@H](CO)N1C[C@H](C)[C@@H](CN(C)Cc2cncnc2)Oc2ncc(C#Cc3ccccn3)cc2C1=O,?,-1,10,103*,46,-1,9
Cc1noc(C)c1S(=O)(=O)Nc1ccc2c(c1)C(=O)N([C@@H](C)CO)C[C@H](C)[C@H](CN(C)Cc1ccc(C(F)(F)F)cc1)OCCCC[C@@H](C)O2,101*,-5,-47,104*,86,-4,3
COc1cccc(C#Cc2ccc3c(c2)O[C@H](CN(C)C(C)=O)[C@H](C)CN([C@@H](C)CO)S3(=O)=O)c1,50,-10,-49,nt,nt,nt,nt
C[C@@H]1CCCCO[C@H](CN(C)Cc2ccncc2)[C@H](C)CN([C@H](C)CO)C(=O)c2cc(NC(=O)CCC(F)(F)F)ccc2O1,96*,0,25,44,0,-5,10
CO[C@@H]1CN(C)C(=O)c2cc(NC(=O)c3ccno3)ccc2OC[C@@H](C)N(S(C)(=O)=O)C[C@H]1C,22,nt,8,nt,nt,nt,nt
O=C(N[C@H]1CC[C@@H](CCNC(=O)C2CCOCC2)O[C@H]1CO)c1ccncc1,-34,nt,7,nt,nt,nt,nt
Cc1cccc(S(=O)(=O)N2C[C@H]3[C@@H](c4ccccc42)[C@@H](CO)N3CC2CCCC2)c1,99*,38,-32,104*,93,24,103*
C[C@@H]1CN([C@H](C)CO)S(=O)(=O)c2ccc(C#CCN(C)C)cc2O[C@@H]1CN(C)S(=O)(=O)c1cccc(F)c1,nt,2,-33,nt,nt,nt,nt
C[C@@H]1CN([C@H](C)CO)C(=O)c2cccc(NC(=O)CCCCCC(=O)Nc3ccccc3N)c2O[C@H]1CN(C)C(=O)Nc1cccc2ccccc12,nt,-1,-73,nt,nt,nt,nt
C[C@H](CO)N1C[C@H](C)[C@H](CN(C)C(=O)Nc2ccccc2F)Oc2cc(-c3ccc(F)cc3)ccc2S1(=O)=O,101,1,-54,nt,nt,nt,nt
C[C@H]1CN([C@@H](C)CO)C(=O)c2cccc(NS(=O)(=O)c3cccs3)c2O[C@H]1CN(C)C,nt,1,8,nt,nt,nt,nt
C[C@H](CO)N1C[C@H](C)[C@@H](CN(C)C(=O)Nc2cccc3ccccc23)OCCCC[C@H](C)Oc2ccc(NC(=O)Cc3ccccc3)cc2C1=O,35,-15,?,nt,nt,nt,nt
COc1ccc2c3c([nH]c2c1)[C@H](CO)N(C)CC31CCN(S(=O)(=O)c2ccc(C)cc2)CC1,nt,-4,-23,nt,nt,nt,nt
O=C(NC1CCCC1)N1CCCCN2[C@H](CO)[C@@H](c3ccc(-c4cccnc4)cc3)[C@@H]2C1,59,8,-39,nt,nt,nt,nt
C[C@@H]1CCCCO[C@H](CN(C)Cc2ccc(Cl)c(Cl)c2)[C@@H](C)CN([C@H](C)CO)C(=O)c2cc(NC(=O)Nc3ccc(F)cc3)ccc2O1,102*,nt,-3,?,108*,21,8
